{"source": "the antibiotic and cytotoxicity screens of Wong et al. (2023)", "note": "The campaign covered roughly 39,000 compounds. About 1,500 (3.8%) were called active. The list comes from a sample in which actives are over-represented; it also holds similar structures and randomly drawn compounds."}
{"test_system": "HSkMC (human skeletal muscle cells)", "assay": "cytotoxicity call (relative viability < 0.9)", "details": "10 µM"}
{"compound": "C[C@H](CO)N1C[C@H](C)[C@H](CN(C)Cc2ccc(F)cc2)Oc2cc(C#CC(C)(C)O)ccc2S1(=O)=O", "cytotoxicity call": "inactive"}
{"compound": "C[C@@H]1CN([C@H](C)CO)S(=O)(=O)c2ccc(-c3cncnc3)cc2O[C@@H]1CN(C)C(=O)C1CCCCC1", "cytotoxicity call": "inactive"}
{"compound": "Cc1ccc(NC(=O)c2ccc(CN3CC[C@H](N(C)C)C3)c(C(F)(F)F)c2)cc1Nc1nccc(-c2cncnc2)n1", "cytotoxicity call": "active"}
{"compound": "C[C@@H]1CN([C@@H](C)CO)C(=O)CCCn2nncc2CO[C@H]1CN(C)C(=O)Nc1cccc(Oc2ccccn2)c1", "cytotoxicity call": "inactive"}
{"compound": "CON=C(C(=O)NC1C(=O)N2C(C(=O)OCOC(=O)C(C)(C)C)=C(C=Cc3scnc3C)CSC12)c1csc(N)n1", "note": "(stereo not drawn)", "cytotoxicity call": "inactive"}
{"compound": "O=C(OCC1OC(OC(=O)c2cc(O)c(O)c(OC(=O)c3cc(O)c(O)c(O)c3)c2)C(OC(=O)c2cc(O)c(O)c(OC(=O)c3cc(O)c(O)c(O)c3)c2)C(OC(=O)c2cc(O)c(O)c(OC(=O)c3cc(O)c(O)c(O)c3)c2)C1OC(=O)c1cc(O)c(O)c(OC(=O)c2cc(O)c(O)c(O)c2)c1)c1cc(O)c(O)c(OC(=O)c2cc(O)c(O)c(O)c2)c1", "note": "(stereo not drawn)", "cytotoxicity call": "inactive"}
{"compound": "Cn1cnc(CCNC(=O)C[C@@H]2CC[C@H]3[C@@H](COC[C@@H](O)CN3C(=O)Nc3ccc(Cl)cc3)O2)c1", "cytotoxicity call": "inactive"}
{"compound": "Cc1ccc(S(=O)(=O)Nc2ccc3c(c2)C(=O)N([C@@H](C)CO)C[C@H](C)[C@@H](CN(C)Cc2ccc(C(F)(F)F)cc2)OCCCC[C@H](C)O3)cc1", "cytotoxicity call": "active"}
{"compound": "CC(=O)OC1CC2C(C)(C)C=CCC2(C)C2CCC3(C)C(c4ccoc4)OC(=O)C4OC43C12C", "note": "(stereo not drawn)", "cytotoxicity call": "inactive"}
{"compound": "CCOC(=O)C1=C(C)NC(C)=C(C(=O)OC)C1c1cccc([N+](=O)[O-])c1", "note": "(stereo not drawn)", "cytotoxicity call": "inactive"}
{"compound": "Cc1noc(C)c1S(=O)(=O)Nc1ccc2c(c1)C(=O)N([C@H](C)CO)C[C@H](C)[C@@H](CN(C)Cc1ccc(Cl)c(Cl)c1)OCCCC[C@H](C)O2", "cytotoxicity call": "inactive"}
{"compound": "COc1cccc(CNC(=O)C[C@H]2C=C[C@H](NC(=O)C3CCOCC3)[C@@H](CO)O2)c1", "cytotoxicity call": "inactive"}
{"compound": "CC(C)NC(=O)N(C)C[C@@H]1OCCCC[C@H](C)Oc2ccc(NC(=O)Nc3ccc(F)cc3)cc2C(=O)N([C@H](C)CO)C[C@@H]1C", "cytotoxicity call": "inactive"}
{"compound": "C[C@@H]1CN([C@H](C)CO)C(=O)Cc2cc(NC(=O)CCCCCC(=O)Nc3ccccc3N)ccc2O[C@@H]1CN(C)Cc1ccc(C(F)(F)F)cc1", "cytotoxicity call": "active"}
{"compound": "Cc1ccc(S(=O)(=O)Nc2ccc3c(c2)C(=O)N([C@H](C)CO)C[C@H](C)[C@@H](CN(C)Cc2ccc(Oc4ccccc4)cc2)O3)cc1", "cytotoxicity call": "inactive"}
{"compound": "C[C@H](CO)N1C[C@H](C)[C@H](CN(C)Cc2ccc(Oc3ccccc3)cc2)Oc2ccc(NC(=O)Nc3cccc4ccccc34)cc2C1=O", "cytotoxicity call": "active"}
{"compound": "COc1ccc(S(=O)(=O)Nc2ccc3c(c2)C(=O)N([C@H](C)CO)C[C@H](C)[C@@H](CN(C)Cc2ccc(Cl)c(Cl)c2)OCCCC[C@H](C)O3)cc1", "cytotoxicity call": "active"}
{"compound": "Cc1noc(C)c1S(=O)(=O)Nc1ccc2c(c1)CC(=O)N([C@@H](C)CO)C[C@H](C)[C@H](CN(C)Cc1ccc(-c3ccccc3)cc1)O2", "cytotoxicity call": "inactive"}
{"compound": "Cc1cn(-c2cc(NC(=O)c3ccc(C)c(Nc4nccc(-c5cccnc5)n4)c3)cc(C(F)(F)F)c2)cn1", "cytotoxicity call": "active"}
{"compound": "O=C(C[C@@H]1C[C@H]2c3cc(NC(=O)Nc4ccccc4F)ccc3O[C@H]2[C@H](CO)O1)NCc1ccc(Oc2ccccc2)cc1", "cytotoxicity call": "inactive"}
{"compound": "COc1ccc2c3c([nH]c2c1)[C@@H](CO)N(C[C@]13CCN(CC1)C(=O)Nc1ccc(cc1)F)C(=O)c1ccc(cc1)F", "cytotoxicity call": "inactive"}
{"compound": "CN1C(=O)c2cc(NC(=O)C3CCCC3)ccc2OC[C@@H]2O[C@H](CC(=O)NCCc3ccncc3)CC[C@@H]21", "cytotoxicity call": "inactive"}
{"compound": "O=C(O)C1=CCCNC1", "cytotoxicity call": "inactive"}
